# Measurements published in the OligoGym collection.
# Target: SMYD3
# Test: pooled miR-30 sensor sort-seq; sequence = guide strand
# Settings: shRNA
# Further: reference of the scale not given here.
row,Sequence,sensor-assay potency score (higher = more potent)
1,TTGAACACAATCGAACAGTTGG,0.615
2,TTTTCTGACACTTAGCACTACA,-0.327
3,TAGAATCAAATCTTCAATCAGG,-0.0994
4,TAATATTTGACTCCAGATCATA,-1.27
5,TAGCATATCAGCATCCTTGTCC,0.139
6,TTGAACTTCCTTCCATACTTGC,-0.357
7,TTTGTTAATATTTGACTCCAGA,-0.278
8,TAGGCCAACACCAACTTCCTGC,0.026
9,TTTTTCTGACACTTAGCACTAC,-0.019
10,TTTACCTACACAAACACGGAAC,-0.662
11,TTCTTCTAAAAGTAGAATCAAA,-1.27

# Target: SNAP23
# Test: as above
# Settings: shRNA
row,Sequence,sensor-assay potency score (higher = more potent)
1,TAATCTGGTGAGCTCTCTGTTG,-0.844
2,TTGGTTGCTGAAGCTGACCATT,-0.861
3,TTATTTGTGGATTTTGAGCATC,-0.871
4,TTGTTCCTTTTGTTCATCCAGC,-0.861
5,TAATGTATCCACCACTGGCTGC,-0.654
6,TTGAGTCAGGTTCTCTTCCATT,-1.05
7,TTAGTTATGCTATTACATGGGC,-0.215
8,TTCTTTGTTCTATTACATGGGC,-0.51
9,TTAGATACTACATTGCAAGGTG,0.78
10,TTTTACTGAGGTAACAACCTCT,0.719
11,TTGGTGTCAGCCTTGTCTGTGA,0.24
12,TATAACTGCAACTTAAATCAAA,-0.858

# Target: SNAPC2
# Test: as above
# Settings: shRNA
row,Sequence,sensor-assay potency score (higher = more potent)
1,TTCAGTGGAGGGACCAGCCGAC,-0.383
2,TCAGGGGACAGATCCCAGCTGC,-0.373
3,TTTCAGTTCGCTGTGCTCGGCC,-0.483
4,AAGTACTTGTAGATCTTCTCAA,0.257
5,TCAGCTGCTGAGAGCTCGGGGC,-1.02
6,TAGATCTTCTCAAAGTCCACAG,-0.173
7,TGTAGATCTTCTCAAAGTCCAC,-0.752
8,AAGTGACATGAGCAGGTCGAGG,-1.64
9,TTCTCAGCCAGATCCGTCCAGA,-0.94
10,TTATCTTCTCAGCCAGATCCGT,-0.528
11,TATCTTCTCAGCCAGATCCGTC,-0.959
12,AGTACTTGTAGATCTTCTCAAA,-1.85

# Target: SNCG
# Test: as above
# Settings: shRNA
row,Sequence,sensor-assay potency score (higher = more potent)
1,TCTCTTTGGATGCCACACCCTC,-1.21
2,ACAACATTCTCCTTGGTCTTGG,-0.611
3,TGCTTGGTCTTTTCCACCGCAC,-1.01
4,TACAACATTCTCCTTGGTCTTG,-0.826
5,TGGTCTTCTCAGCTGCTTCCGT,-1.23
